# Data reported in PubChem BioAssay (NCI).
# Compounds without any hit were thinned out: in the full panel of roughly 83,000, 20% have a hit.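 Results are percent growth after 48 hours of single-concentration exposure. 100 means growth as in untreated cells, lower positive values show inhibition; negative values down to -100 show cell death.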 Unmarked numbers belong to inactive results. The source made the active and inactive calls. Rule for the calls: active = growth percent below 10; inactive = the rest.
# Key:
# Test in all cases: NCI-60 one-dose screen, 48 h (100 = growth as untreated, 0 = no growth, -100 = all killed)
# Conditions in all cases: 10 µM unless noted
# DU-145 prostate = system: DU-145 prostate
# K-562 leukemia = system: K-562 leukemia
# MALME-3M melanoma = system: MALME-3M melanoma
# MDA-MB-231 breast = system: MDA-MB-231 breast
# RXF 393 renal = system: RXF 393 renal
# SF-268 CNS = system: SF-268 CNS
# SF-295 CNS = system: SF-295 CNS
# SF-539 CNS = system: SF-539 CNS
# UACC-257 melanoma = system: UACC-257 melanoma
# M14 melanoma = system: M14 melanoma
Structure (SMILES),growth (DU-145 prostate),growth (K-562 leukemia),growth (MALME-3M melanoma),growth (MDA-MB-231 breast),growth (RXF 393 renal),growth (SF-268 CNS),growth (SF-295 CNS),growth (SF-539 CNS),growth (UACC-257 melanoma),growth (M14 melanoma)
Cn1c(=O)c2c(nc(NC3=NS(=O)(=O)c4ccccc43)n2Cc2ccccc2)n(C)c1=O,108%,104%,109%,90.4%,78.3%,96.7%,103%,100%,109%,106%
COc1ccc2nc3ccccc3c(NCc3ccc(F)cc3)c2c1,16.5%,1.95% (active),-5.2% (active),16.7%,-18.9% (active),34.6%,14.4%,3.85% (active),-11.1% (active),15.3%
COc1ccc2c(c1)c(-c1nc(-c3cn(C)c4ncccc34)cs1)cn2CCO,90.9%,25.2%,110%,57%,84.6%,91.1%,74.1%,75%,92.4%,75.1%
CCCCCCCCn1ccc2cc(NC(=O)Cn3cc(CN4CCOCC4)nn3)ccc21,106%,89.1%,100%,90.5%,91.9%,106%,90.1%,104%,104%,91%
Cc1ccc(-c2cc(C(=O)N3N=C(c4ccc(N)cc4)CC3c3ccc(Cl)cc3)c3ccccc3n2)cc1 (stereo not given),18.6%,7.72% (active),67%,44.5%,-0.262% (active),38.9%,21.4%,-2.29% (active),43.7%,-24% (active)
COc1ccc(C2=C/C(=C\c3ccc(Cl)cc3)C(=O)N2/N=C/c2ccc(Cl)cc2)cc1,105%,89.2%,96.4%,88.8%,99.3%,92.6%,100%,101%,88.7%,100%
O=C(/C=C/C12c3ccccc3C(c3ccccc31)C1C(=O)NC(=O)C12)c1ccc(F)cc1 (stereo not given),22.2%,6.1% (active),20.2%,11.9%,-35.4% (active),31.3%,11.5%,6.05% (active),27.3%,10.2%
CCCCCCCCCCCCCCCCOC(=O)c1c(C)[nH]c(/C=C2\N=C(c3ccc[nH]3)C=C2OC)c1C,49.3%,38.3%,68.4%,46.6%,32%,69.6%,68.7%,63.6%,86.1%,-17.1% (active)
COc1cc2c(c(OC)c1OC)C(=O)N[C@@H]1[C@@H](O)[C@@H](O)[C@H](O)C[C@@H]21,110%,96.6%,108%,106%,102%,103%,98.3%,100%,100%,98.5%
O=C(Cn1nnc([N+](=O)[O-])n1)c1ccccc1,99.4%,83.3%,92.7%,71.5%,91.8%,83.1%,58%,93.3%,90.9%,71.5%
Cc1cc(N2CCN(C)CC2)nc(NCc2cc(Nc3ccnc4cc(Cl)ccc34)ccc2F)n1,10.5%,2.5% (active),-76.6% (active),-56.5% (active),-70.9% (active),8.21% (active),-70.1% (active),-83.4% (active),-73.5% (active),-65% (active)
CCCCNC1=C(OCC)C(=O)c2ccccc2C1=O,104%,126%,121%,98.9%,92.8%,97.3%,103%,112%,95.7%,95.5%
